Assay outcomes deposited in PubChem by Broad Institute.
A selection: hits, their analogues and other compounds. The true share with any hit is near 4.1%.
F508del corr: correctors of CFTR F508del function in bronchial epithelial cells; CFBE cells, YFP halide quenching; stimulated with forskolin plus potentiator P3; % fluorescence drop versus neutral controls; activity (quench increase), % at 7.58 µM; hit rate 0.36% among 350,000;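 active means mean added fluorescence quench of at least 8% versus neutral control, with both replicates also reaching 8%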;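 further: cells transiently co-express mutant CFTR-F508del with the halide-sensitive YFP; corrector assay measuring rescue of mutant channel to the surface after 24 h compound exposure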
CASP6 VEID inh: caspase-6 (human) enzyme inhibition | AID 686996 | purified caspase-6, Z-VEID-R110 cleavage fluorescence | hit rate 0.53% among 350,000 | inhibition, % at 12.5 µM | P55212;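 active means mean inhibition across replicates at least about 35%, with every replicate also reaching that limit, limit read from the data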
Target sequence (P55212 24-179 limits assumed): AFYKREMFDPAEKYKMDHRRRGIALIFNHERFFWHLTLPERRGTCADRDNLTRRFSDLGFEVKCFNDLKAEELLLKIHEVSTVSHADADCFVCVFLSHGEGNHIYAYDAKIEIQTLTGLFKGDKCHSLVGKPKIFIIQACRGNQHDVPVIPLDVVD
Target sequence (P55212 194-293 limits assumed): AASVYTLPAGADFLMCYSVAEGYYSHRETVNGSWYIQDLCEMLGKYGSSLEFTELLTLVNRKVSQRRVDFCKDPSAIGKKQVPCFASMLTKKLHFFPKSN
ALR inh: blocks human ALR sulfhydryl oxidase activity; P55789; purified ALR, DTT oxidation, H2O2 HRP-luminol luminescence; inhibition, % (concentration not given with the values); hit rate 3.8% among 290,000; AID 485317;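 active means mean replicate inhibition above about 79%, with every replicate also reaching it, limit read from the data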
Target sequence (P55789 whole entry, looked up): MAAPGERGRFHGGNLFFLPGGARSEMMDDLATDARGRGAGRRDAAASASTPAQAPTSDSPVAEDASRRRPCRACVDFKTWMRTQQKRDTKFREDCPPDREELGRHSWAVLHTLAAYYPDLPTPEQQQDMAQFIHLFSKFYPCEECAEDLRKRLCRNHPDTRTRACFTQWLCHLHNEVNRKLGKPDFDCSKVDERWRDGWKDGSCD
PglD DTNB: blocks C. jejuni PglD acetyltransferase activity. purified PglD enzyme, DTNB colorimetric CoA detection. inhibition, % at 12.5 µM. hit rate 0.098% among 360,000. AID 602405; in the data active means inhibition above about 16%, passing the limit was not always enough
HIV Env fusion: inhibitors of HIV Env-mediated cell fusion | HeLa-JRFL Env/CEM21 cell fusion, luciferase | inhibition, % at 12.3 µM | hit rate 1.1% among 360,000;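 active means mean replicate inhibition score of at least 50 and every replicate individually at or above 50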
NSD2 HMT inh: blocks human histone methyltransferase NSD2; NSD2 peptide methylation, AlphaScreen, 120 min; hit rate 0.54% among 310,000; AID 743445; inhibition, % at 12.5 µM; O96028; in the data active means inhibition above about 50%
Each line names hits and unclear results; the compound was inactive in the other large screens; ! = a repeat was not active; [ ] = remark or other dose.

COc1ccc(C(=O)NNC(=S)NC(=O)c2cccc([N+](=O)[O-])c2)cc1	ALR inh 98
Cn1sc(NC(=O)c2ccc(Cl)cc2)nc1=O	ALR inh 97 (no result: F508del corr)
CN(c1ccccc1C(=O)N1CCN(c2ccccc2)CC1)S(C)(=O)=O	ALR inh 87 (no result: F508del corr, CASP6 VEID inh)
O=C(Nc1nc2c(s1)CCCC2)c1ccc(N2C(=O)CCC2=O)cc1	ALR inh 97
Cc1ccc(/C(O)=C/c2nc3ccccc3oc2=O)cc1	none
NS(=O)(=O)c1ccc(N/N=C/c2ccccc2Br)cc1	none (no result: PglD DTNB)
Cc1cnc(NC(=O)c2sc3ccccc3c2Cl)s1	none (no result: PglD DTNB)
C[C@@H]1CN([C@@H](C)CO)C(=O)Cc2cc(NC(=O)Nc3ccc(F)cc3)ccc2O[C@@H]1CN(C)Cc1ccc(C(F)(F)F)cc1	none (no result: ALR inh, PglD DTNB, NSD2 HMT inh)
C[C@H]1CN([C@@H](C)CO)S(=O)(=O)c2ccc(/C=C/c3ccccc3)cc2O[C@@H]1CN(C)C(=O)CN1CCOCC1	none (no result: ALR inh, HIV Env fusion, NSD2 HMT inh)
C[C@@H]1CN([C@@H](C)CO)C(=O)c2cc(NC(=O)Nc3ccc(F)cc3)ccc2O[C@@H](C)CCCCO[C@H]1CN(C)Cc1ccccc1	none (no result: ALR inh, NSD2 HMT inh)
O=C(O)COc1ccccc1/C=C1\C(=O)Nc2ccc(Br)cc21	ALR inh 97.6
CCN(CC(O)Cn1c2ccccc2c2ccccc21)S(=O)(=O)c1ccc(C)cc1 (configuration not stated)	HIV Env fusion 56 (no result: F508del corr, CASP6 VEID inh, ALR inh)
CCOC(=O)Cc1n[nH]c(=O)c2ccccc12	none
C[C@@H](O)C#Cc1ccc([C@@H]2[C@H]3CN(C(=O)c4cccc(F)c4)CCCCN3[C@H]2CO)cc1	none (no result: CASP6 VEID inh, ALR inh, HIV Env fusion, NSD2 HMT inh)
Nc1ccc(-c2nc3c(Cl)c(N)ccc3[nH]2)cc1	ALR inh 98.5 (no result: F508del corr, CASP6 VEID inh)
C[C@@H]1CN([C@H](C)CO)C(=O)c2cc(NC(=O)CCC(F)(F)F)ccc2O[C@H]1CN(C)C	none (no result: ALR inh, HIV Env fusion, NSD2 HMT inh)
COc1cccc(NC(=S)NNC(=O)c2ccccc2OC(F)F)c1	ALR inh 79 (no result: F508del corr, CASP6 VEID inh)
CN1c2ccc(-c3cccc(C#N)c3)cc2[C@H]2[C@H](CCN2C(=O)C2CCC2)[C@H]1CO	none (no result: CASP6 VEID inh, ALR inh, HIV Env fusion, NSD2 HMT inh)
COc1cccc(-c2ccc3c(c2)O[C@H](CN(C)C(=O)C2CCOCC2)[C@H](C)CN([C@@H](C)CO)S3(=O)=O)c1	none (no result: ALR inh, HIV Env fusion, NSD2 HMT inh)
C[C@@H]1CN([C@H](C)CO)S(=O)(=O)c2ccc(-c3ccc(C#N)cc3)cc2O[C@H]1CN(C)Cc1cccc(F)c1	F508del corr 8.1 (no result: ALR inh, NSD2 HMT inh)
CCCN(C)C[C@H]1OCCCC[C@H](C)Oc2ccc(NS(=O)(=O)c3cn(C)cn3)cc2C(=O)N([C@H](C)CO)C[C@H]1C	none (no result: CASP6 VEID inh, ALR inh, PglD DTNB, NSD2 HMT inh)
CCOc1cc(/C=N\NC(=O)CC(=O)NCCc2ccccc2)ccc1O	ALR inh 99 (no result: PglD DTNB)
CCC(=O)N1CC[C@@H]2[C@H](CO)Nc3ccc(-c4ccccc4)cc3[C@@H]21	none (no result: CASP6 VEID inh, ALR inh, HIV Env fusion, NSD2 HMT inh)
COC(=O)C[C@H]1CC[C@@H]2[C@@H](COc3ccc(NC(=O)c4ccccc4OC)cc3C(=O)N2C)O1	none (no result: CASP6 VEID inh, ALR inh, NSD2 HMT inh)
Oc1c(Br)cc(/C=N/n2c(-c3ccccc3)n[nH]c2=S)cc1Br	none
C[C@@H]1CN([C@H](C)CO)S(=O)(=O)c2ccc(C#CC3CC3)cc2O[C@@H]1CN(C)C(=O)c1ccccc1	none (no result: ALR inh, NSD2 HMT inh)
COC1=C/C(=C/c2c(N)n3nc(CC(=O)N4CCCC4)sc3nc2=O)C=CC1=O	ALR inh 84
O=C(C[C@H]1CC[C@@H]2[C@H](COC[C@@H](O)CN2C(=O)c2ccncc2)O1)NC1CCC1	none (no result: ALR inh, NSD2 HMT inh)
C[C@H](CO)N1C[C@H](C)[C@@H](CN(C)Cc2cccnc2)Oc2cc(C#CC3CCCC3)ccc2S1(=O)=O	none (no result: ALR inh, NSD2 HMT inh)
O=C(Nc1nc2c(s1)CCCC2)c1ccc(Br)s1	ALR inh 98 (no result: F508del corr, CASP6 VEID inh)
O=C(CCSc1ccccc1)N1CCN(c2ccccc2)CC1	ALR inh 91
O=C(Cc1ccccc1)NNC(=S)NC(=O)c1cccs1	ALR inh 97
COc1ccc(/C=N/NC(=O)C2COc3ccccc3O2)cc1OC (configuration not stated)	none (no result: PglD DTNB)
